By inhibition is commonly meant the drop in the measured response relative to a control, in per cent.

The record followed here is ChEMBL document CHEMBL1961873, “Compounds: GSK PKIS; Assays: Nanosyn kinase panel” (2012).

Assay [1] addresses Sphingosine kinase 1 (Homo sapiens) (UniProt Q9NYA1). Particulars: at 1 µM.
For assay [2], the target named is T1, Sphingosine kinase 2 (Homo sapiens) (UniProt Q9NRA0).
T1 sequence (whole entry): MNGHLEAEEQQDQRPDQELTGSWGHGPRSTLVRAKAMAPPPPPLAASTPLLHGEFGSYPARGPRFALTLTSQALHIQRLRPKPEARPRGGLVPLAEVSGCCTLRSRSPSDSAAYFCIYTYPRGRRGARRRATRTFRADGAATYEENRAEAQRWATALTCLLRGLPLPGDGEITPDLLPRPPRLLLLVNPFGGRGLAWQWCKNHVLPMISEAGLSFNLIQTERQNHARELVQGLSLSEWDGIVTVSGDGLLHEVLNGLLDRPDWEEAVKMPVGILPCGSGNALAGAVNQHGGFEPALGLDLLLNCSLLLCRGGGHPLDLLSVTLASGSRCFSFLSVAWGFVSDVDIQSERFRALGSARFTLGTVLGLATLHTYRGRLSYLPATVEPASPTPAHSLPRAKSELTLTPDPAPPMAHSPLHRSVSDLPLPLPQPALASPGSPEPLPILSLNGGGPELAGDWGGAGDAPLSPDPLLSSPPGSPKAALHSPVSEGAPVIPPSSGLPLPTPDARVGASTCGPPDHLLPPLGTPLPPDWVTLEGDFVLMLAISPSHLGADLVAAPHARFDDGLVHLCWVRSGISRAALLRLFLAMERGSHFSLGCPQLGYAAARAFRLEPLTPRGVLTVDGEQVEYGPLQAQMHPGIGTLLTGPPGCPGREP
Conditions: at 0.1 µM.

In assay [3] the target is T1, Sphingosine kinase 2 (Homo sapiens). Conditions: at 1 µM.
Assay [4] addresses Casein kinase II subunit alpha (Homo sapiens) (UniProt P68400). Particulars: at 0.1 µM.
The target is the same in assay [5]. Particulars: at 1 µM.
For assay [6], the target named is T2, Inhibitor of nuclear factor kappa-B kinase subunit alpha (Homo sapiens) (UniProt O15111).
T2 sequence (whole entry): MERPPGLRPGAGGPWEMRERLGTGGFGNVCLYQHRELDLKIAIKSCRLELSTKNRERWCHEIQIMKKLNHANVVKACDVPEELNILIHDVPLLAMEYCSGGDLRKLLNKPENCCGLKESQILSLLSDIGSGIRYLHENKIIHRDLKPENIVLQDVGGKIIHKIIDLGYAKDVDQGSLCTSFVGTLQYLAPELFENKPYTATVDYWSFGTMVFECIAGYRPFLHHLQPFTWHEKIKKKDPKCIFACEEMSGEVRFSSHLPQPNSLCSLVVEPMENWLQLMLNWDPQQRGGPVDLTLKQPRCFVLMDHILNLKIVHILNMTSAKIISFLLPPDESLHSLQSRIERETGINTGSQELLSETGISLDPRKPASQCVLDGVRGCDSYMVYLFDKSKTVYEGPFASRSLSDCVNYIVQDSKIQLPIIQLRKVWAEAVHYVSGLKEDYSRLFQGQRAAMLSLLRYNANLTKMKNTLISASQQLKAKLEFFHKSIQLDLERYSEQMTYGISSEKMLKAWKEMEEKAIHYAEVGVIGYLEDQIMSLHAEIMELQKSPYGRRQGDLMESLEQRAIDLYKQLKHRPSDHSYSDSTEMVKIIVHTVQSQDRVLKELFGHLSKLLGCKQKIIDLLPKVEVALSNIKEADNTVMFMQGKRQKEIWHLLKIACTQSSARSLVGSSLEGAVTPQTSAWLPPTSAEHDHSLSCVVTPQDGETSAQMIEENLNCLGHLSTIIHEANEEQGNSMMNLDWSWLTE
Particulars: at 0.1 µM.

In assay [7] the target is T2, Inhibitor of nuclear factor kappa-B kinase subunit alpha (Homo sapiens). Conditions: at 1 µM.
Assay [8] deals with T3, Inhibitor of nuclear factor kappa-B kinase subunit beta (Homo sapiens) (UniProt O14920).
T3 sequence (whole entry): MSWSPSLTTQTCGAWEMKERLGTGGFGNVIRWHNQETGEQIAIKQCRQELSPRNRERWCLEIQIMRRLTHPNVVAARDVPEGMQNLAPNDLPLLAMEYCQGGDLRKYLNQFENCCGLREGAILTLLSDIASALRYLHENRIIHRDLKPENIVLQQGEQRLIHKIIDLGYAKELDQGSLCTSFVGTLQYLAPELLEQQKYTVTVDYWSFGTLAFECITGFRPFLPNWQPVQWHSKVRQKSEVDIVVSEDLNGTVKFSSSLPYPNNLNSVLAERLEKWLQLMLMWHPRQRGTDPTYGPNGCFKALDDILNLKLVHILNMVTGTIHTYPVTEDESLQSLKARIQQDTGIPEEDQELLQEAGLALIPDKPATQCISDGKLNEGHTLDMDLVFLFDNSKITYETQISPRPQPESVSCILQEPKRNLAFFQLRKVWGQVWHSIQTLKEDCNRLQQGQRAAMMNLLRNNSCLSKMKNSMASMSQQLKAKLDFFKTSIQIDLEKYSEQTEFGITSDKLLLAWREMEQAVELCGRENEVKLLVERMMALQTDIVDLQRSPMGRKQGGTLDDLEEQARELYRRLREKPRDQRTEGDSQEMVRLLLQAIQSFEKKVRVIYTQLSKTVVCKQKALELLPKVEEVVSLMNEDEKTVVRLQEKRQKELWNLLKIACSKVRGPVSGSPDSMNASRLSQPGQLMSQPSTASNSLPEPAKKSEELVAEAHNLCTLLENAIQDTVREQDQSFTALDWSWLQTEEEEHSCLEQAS
Conditions: at 0.1 µM.

For assay [9], the target named is T3, Inhibitor of nuclear factor kappa-B kinase subunit beta (Homo sapiens). Conditions: at 1 µM.
Assay [10] concerns the target T4, Inhibitor of nuclear factor kappa-B kinase subunit epsilon (Homo sapiens) (UniProt Q14164).
T4 sequence (whole entry): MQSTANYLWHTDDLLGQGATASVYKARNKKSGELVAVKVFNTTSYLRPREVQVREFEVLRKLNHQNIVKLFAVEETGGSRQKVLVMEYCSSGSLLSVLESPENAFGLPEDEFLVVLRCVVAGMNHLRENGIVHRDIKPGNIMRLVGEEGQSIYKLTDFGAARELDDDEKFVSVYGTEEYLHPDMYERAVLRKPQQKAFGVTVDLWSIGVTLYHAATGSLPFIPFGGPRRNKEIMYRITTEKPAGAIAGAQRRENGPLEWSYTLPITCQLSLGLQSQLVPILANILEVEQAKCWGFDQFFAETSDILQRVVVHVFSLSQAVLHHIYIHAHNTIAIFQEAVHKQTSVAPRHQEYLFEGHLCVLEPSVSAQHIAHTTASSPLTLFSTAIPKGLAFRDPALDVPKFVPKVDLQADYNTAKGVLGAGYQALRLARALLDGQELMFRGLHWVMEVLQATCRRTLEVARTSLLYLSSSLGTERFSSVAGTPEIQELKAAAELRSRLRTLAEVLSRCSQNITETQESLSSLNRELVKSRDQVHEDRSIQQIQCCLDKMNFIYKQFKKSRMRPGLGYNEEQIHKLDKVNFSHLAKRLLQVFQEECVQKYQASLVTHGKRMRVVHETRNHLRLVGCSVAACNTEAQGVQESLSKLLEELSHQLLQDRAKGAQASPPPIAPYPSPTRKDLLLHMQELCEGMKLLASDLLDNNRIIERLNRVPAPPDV
Conditions: at 0.1 µM.

For assay [11], the target named is T4, Inhibitor of nuclear factor kappa-B kinase subunit epsilon (Homo sapiens). Particulars: at 1 µM.
The target of assay [12] is T5, Serine/threonine-protein kinase Nek1 (Homo sapiens) (UniProt Q96PY6).
T5 sequence (whole entry): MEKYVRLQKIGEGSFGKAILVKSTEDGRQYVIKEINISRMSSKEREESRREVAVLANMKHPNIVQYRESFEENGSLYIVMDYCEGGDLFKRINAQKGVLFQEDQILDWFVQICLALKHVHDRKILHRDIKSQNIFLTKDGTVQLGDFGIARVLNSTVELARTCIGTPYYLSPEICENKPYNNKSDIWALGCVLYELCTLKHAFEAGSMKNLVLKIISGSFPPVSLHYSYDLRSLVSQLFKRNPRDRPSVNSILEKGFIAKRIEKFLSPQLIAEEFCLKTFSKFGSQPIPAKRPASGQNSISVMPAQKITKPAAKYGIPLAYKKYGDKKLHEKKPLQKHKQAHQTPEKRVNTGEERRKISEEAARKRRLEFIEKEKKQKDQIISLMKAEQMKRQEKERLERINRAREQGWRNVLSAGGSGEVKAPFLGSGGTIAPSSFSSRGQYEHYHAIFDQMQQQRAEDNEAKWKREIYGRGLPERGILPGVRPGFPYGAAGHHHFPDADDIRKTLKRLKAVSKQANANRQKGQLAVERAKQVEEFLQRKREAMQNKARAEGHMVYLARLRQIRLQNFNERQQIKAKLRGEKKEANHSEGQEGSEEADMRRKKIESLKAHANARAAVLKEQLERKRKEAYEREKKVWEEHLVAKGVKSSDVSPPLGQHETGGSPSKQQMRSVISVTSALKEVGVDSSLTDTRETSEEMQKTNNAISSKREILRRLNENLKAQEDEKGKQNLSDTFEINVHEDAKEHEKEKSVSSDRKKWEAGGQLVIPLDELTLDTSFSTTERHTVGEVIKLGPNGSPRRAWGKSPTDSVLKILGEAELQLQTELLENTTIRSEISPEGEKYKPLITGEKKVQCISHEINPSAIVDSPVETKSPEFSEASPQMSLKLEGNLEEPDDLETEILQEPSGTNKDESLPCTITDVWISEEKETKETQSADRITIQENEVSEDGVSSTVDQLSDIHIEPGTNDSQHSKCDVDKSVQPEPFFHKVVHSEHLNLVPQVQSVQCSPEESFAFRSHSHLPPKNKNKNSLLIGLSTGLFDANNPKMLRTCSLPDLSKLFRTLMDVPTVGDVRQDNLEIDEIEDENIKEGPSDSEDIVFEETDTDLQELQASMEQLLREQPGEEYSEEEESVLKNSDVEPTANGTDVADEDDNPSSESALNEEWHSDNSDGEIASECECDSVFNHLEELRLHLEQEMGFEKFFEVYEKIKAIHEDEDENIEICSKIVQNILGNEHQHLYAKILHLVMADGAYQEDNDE
Particulars: at 0.1 µM.

The target of assay [13] is T5, Serine/threonine-protein kinase Nek1 (Homo sapiens). Particulars: at 1 µM.
Assay [14] concerns the target T6, Serine/threonine-protein kinase Nek2 (Homo sapiens) (UniProt P51955).
T6 sequence (whole entry): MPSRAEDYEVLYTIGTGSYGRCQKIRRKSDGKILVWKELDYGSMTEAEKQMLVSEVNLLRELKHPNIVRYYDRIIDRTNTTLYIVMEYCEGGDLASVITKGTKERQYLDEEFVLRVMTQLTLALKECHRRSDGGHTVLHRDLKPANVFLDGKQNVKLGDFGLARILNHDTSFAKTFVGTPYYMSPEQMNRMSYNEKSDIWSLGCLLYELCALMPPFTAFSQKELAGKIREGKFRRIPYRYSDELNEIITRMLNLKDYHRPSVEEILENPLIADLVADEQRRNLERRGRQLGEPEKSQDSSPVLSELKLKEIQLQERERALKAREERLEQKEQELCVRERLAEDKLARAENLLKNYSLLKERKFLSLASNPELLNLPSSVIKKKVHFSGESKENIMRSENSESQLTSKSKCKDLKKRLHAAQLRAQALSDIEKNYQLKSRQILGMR
Conditions: at 0.1 µM.

For assay [15], the target named is T6, Serine/threonine-protein kinase Nek2 (Homo sapiens). Conditions: at 1 µM.
Assay [16] concerns the target Serine/threonine-protein kinase Nek6 (Homo sapiens) (UniProt Q9HC98). Particulars: at 0.1 µM.
Assay [17] shares this target. Particulars: at 1 µM.
Assay [18] concerns the target Serine/threonine-protein kinase Nek7 (Homo sapiens) (UniProt Q8TDX7). Particulars: at 0.1 µM.
Assay [19] has the same target. Conditions: at 1 µM.
Assay [20] deals with T7, Serine/threonine-protein kinase Nek9 (Homo sapiens) (UniProt Q8TD19).
T7 sequence (whole entry): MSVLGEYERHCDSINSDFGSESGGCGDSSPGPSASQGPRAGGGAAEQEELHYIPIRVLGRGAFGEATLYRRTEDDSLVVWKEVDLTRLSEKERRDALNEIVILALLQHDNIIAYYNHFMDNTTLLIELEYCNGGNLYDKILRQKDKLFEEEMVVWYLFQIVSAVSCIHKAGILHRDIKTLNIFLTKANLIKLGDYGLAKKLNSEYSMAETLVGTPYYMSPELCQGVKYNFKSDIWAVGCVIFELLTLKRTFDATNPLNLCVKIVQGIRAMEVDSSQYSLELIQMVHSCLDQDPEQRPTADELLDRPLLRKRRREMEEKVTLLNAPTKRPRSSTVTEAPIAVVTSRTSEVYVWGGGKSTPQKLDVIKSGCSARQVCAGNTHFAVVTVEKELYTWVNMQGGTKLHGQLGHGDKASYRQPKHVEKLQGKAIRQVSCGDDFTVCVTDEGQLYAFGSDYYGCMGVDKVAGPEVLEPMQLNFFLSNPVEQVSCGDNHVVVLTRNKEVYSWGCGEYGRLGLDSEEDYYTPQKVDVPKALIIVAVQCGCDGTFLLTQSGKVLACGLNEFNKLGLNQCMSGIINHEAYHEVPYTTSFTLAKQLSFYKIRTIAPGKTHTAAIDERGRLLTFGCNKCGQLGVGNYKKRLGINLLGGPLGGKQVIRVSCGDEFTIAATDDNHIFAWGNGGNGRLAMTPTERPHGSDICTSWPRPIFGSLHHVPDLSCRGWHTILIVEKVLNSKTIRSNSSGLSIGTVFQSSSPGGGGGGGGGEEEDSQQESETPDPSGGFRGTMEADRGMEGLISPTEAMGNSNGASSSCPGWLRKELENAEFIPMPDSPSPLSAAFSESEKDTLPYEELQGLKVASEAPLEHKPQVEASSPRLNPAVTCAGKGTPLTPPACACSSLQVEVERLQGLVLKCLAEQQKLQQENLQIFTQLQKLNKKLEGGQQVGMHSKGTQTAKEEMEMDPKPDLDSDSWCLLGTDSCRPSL
Conditions: at 0.1 µM.

Serine/threonine-protein kinase Nek6 (Homo sapiens), sequence (Q9HC98 whole entry): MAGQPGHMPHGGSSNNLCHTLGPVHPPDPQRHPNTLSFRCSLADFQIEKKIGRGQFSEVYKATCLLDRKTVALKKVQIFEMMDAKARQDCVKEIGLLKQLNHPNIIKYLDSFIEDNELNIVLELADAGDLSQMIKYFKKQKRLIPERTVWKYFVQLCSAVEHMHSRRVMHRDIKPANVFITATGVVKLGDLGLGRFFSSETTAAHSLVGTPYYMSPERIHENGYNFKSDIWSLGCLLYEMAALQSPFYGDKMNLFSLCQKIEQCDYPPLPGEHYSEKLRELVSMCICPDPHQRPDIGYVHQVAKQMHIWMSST
Serine/threonine-protein kinase Nek7 (Homo sapiens), sequence (Q8TDX7 whole entry, looked up): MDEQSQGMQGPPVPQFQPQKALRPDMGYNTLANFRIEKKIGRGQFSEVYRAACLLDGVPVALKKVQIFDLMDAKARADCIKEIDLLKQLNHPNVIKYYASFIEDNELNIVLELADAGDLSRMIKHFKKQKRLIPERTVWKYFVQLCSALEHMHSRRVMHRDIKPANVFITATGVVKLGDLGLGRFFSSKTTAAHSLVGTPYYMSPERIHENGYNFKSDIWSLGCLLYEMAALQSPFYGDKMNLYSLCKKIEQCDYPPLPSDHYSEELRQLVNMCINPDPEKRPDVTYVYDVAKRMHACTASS
Casein kinase II subunit alpha (Homo sapiens), sequence (P68400 whole entry, looked up): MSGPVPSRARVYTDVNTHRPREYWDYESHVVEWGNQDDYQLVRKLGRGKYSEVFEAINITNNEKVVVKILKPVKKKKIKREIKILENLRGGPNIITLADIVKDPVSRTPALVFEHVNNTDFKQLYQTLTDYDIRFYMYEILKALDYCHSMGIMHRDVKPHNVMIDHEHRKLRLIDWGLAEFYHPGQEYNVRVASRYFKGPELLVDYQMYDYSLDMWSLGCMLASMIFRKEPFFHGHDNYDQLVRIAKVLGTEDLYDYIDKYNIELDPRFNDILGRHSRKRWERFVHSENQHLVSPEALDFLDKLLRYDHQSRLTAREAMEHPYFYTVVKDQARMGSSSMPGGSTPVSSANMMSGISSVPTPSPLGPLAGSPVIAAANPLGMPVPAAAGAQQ
Sphingosine kinase 1 (Homo sapiens), sequence (Q9NYA1 whole entry): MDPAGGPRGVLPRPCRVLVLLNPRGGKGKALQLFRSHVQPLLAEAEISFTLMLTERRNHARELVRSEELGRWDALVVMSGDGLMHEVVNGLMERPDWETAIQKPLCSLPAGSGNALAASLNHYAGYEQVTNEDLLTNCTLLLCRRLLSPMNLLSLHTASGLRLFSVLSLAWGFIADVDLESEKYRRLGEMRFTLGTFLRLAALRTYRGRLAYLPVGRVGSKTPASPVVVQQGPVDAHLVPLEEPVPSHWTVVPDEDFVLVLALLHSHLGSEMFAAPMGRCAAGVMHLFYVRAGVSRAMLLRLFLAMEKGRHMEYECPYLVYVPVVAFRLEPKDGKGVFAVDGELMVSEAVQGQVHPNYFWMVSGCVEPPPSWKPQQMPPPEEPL

As for `NS(=O)(=O)c1ccc(N/C=C2\C(=O)Nc3ccc4ncsc4c32)cc1`, the inhibition was 0.02% in assay [1]; -1.02% in [2]; -0.93% in assay [3]; 7.56% in assay [4]; 28% in [5]; 2.29% in [6]. The inhibition in [7] was 14.3%; in assay [8], 8.87%; in assay [9], 13.1%; in [10] it was 13.3%; in assay [11], 41.9%; in [12] it was 2.04%. In addition, the inhibition turned out to be 3.28% in assay [13]; 6.71% in [14]; 8.52% in assay [15]; 1.42% in assay [16]; 4.37% in assay [17]; 1.21% in assay [18]. Further, the inhibition stood at 7.53% in [19] and 5.84% in assay [20].
